Screening data from PubChem BioAssay.
hcGAS lum: blocks human cGAS activity | 290,000 compounds, 0.081% hits | AID 1259398 | Q8N884 | inhibition, % at 12.5 µM | recombinant h-cGAS, ATP depletion, Kinase-Glo luminescence;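 further: 0% = vehicle reaction and 100% = reaction without DNA for no activity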
NPYLR7 agonist: activates Aedes aegypti NPYLR7 receptor; 270,000 compounds, 0.15% hits; activation, % at 10 µM; HEK293T NPYLR7/Galpha15, GCaMP6s calcium fluorescence; in the data active means activation above about 40%;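 further: 0% = vehicle and 100% = reference agonist at the receptor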
mcGAS lum: blocks mouse cGAS activity | recombinant cGAS, Kinase-Glo ATP depletion luminescence | inhibition, % at 12.5 µM | 160,000 compounds, 0.15% hits | AID 1259399;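 further: 0% = negative control wells and 100% = reference inhibitor with no enzyme activity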
Target sequence (Q8C6L5 whole entry, looked up): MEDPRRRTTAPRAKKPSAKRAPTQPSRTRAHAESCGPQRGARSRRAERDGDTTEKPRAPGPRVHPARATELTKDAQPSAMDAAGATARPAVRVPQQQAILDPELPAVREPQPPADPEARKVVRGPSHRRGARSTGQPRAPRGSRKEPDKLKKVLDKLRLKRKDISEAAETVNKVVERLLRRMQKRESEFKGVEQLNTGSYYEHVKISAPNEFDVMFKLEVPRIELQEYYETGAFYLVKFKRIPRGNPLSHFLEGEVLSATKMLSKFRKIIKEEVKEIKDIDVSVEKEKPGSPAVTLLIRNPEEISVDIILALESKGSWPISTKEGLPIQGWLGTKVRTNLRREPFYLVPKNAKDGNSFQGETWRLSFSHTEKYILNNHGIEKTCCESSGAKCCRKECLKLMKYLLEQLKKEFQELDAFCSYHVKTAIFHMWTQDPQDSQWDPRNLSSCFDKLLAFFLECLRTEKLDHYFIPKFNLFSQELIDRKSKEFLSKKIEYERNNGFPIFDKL
Active calls of the source: *; · = no result shown. Rows were chosen to be rich in hits. Some 0.28% of all compounds tested hit in one or more screens of this group. Unless noted, no stated cut-off is given here; in the data, active means inhibition above about 40%; inactive means the rest.

SMILES	hcGAS lum	NPYLR7 agonist	mcGAS lum
CCSc1nnc2ccc(-c3ccc(Br)cc3)nn12	-5.9	-11.5	-7.2
CC(C)CN(Cc1ccsc1)CC(O)COc1ccc(Cl)cc1 (stereo unspecified)	-6.0	6.3	-4.1
Cn1cnnc1Sc1ccc(S(=O)(=O)N2CCOCC2)cc1[N+](=O)[O-]	-9.8	1.3	·
CCOc1ccccc1-c1nc(CC(=O)NC2CCS(=O)(=O)C2)cs1 (stereo unspecified)	-1.6	6.1	·
CCN1/C(=C/C2=CC(=O)CC(C)(C)C2)Sc2ccccc21	-4.8	60.0*	·
O=C1NCC2(CCCN(C(=O)c3cnn4c3CCCC4)CC2)O1 (stereo unspecified)	0.5	1.0	·
CCC(C)[n+]1c(C)cc(C=C2Sc3ccccc3N2CC)cc1C (stereo unspecified)	-3.7	77.9*	·
CC(C(=O)O)N1C(=O)/C(=C\c2ccc(O)cc2)SC1=S (stereo unspecified)	0.1	62.3*	2.2
CCOC(=O)c1cc(C(=O)OCC)c2c(C)cc(C)cc(C)c1-2	-26.9	-7.0	·
O=c1[nH]c(=S)ccn1-c1nc(-c2ccccc2)sc1-c1ccccc1	-3.4	-2.0	-5.8
O=C(NN1C(=O)C2C3C=CC(C4CC34)C2C1=O)c1cccc(Cl)c1 (stereo unspecified)	-3.7	6.0	84.9*
COC(=O)c1ccc2c(c1C)NC(c1ccc([N+](=O)[O-])cc1)C1CC=CC21 (stereo unspecified)	-1.0	-2.4	-1.4
COc1ccc(F)cc1S(=O)(=O)NC(c1ccccc1)c1ccccc1	-7.4	7.1	-8.7
COc1ccc(/C=C/C(=O)c2ccc(O)cc2O)cc1	-1.3	-16.7	·
Cc1ccccc1OCC(=O)N1CCOC(COCc2ccccc2F)C1 (stereo unspecified)	-3.1	-8.1	-5.1
Cc1ccc(C)n1-c1sccc1C(=O)O	43.6*	24.7	86.2*
Cc1ccccc1Cn1c(CCNC(=O)c2ccco2)nc2ccccc21	-5.5	-3.0	-7.8
Cc1ccnc(SCc2cc(=O)c(OC(=O)Cc3ccc(Cl)cc3)co2)n1	-2.1	-12.6	32.6
Nc1ccc(Oc2cc(N)cc(Oc3ccccc3)c2)cc1	-3.1	74.2*	-3.1
O=[N+]([O-])c1cc([N+](=O)[O-])c2oc(-c3ccccc3)c(Br)c2c1O	82.4*	-9.2	90.6*
CC(C)(C)NC(=O)NC1CCN(c2ccccc2C(=O)NC2CCCc3ccccc32)CC1 (stereo unspecified)	-1.8	-1.9	-3.9
COc1cccc(CN(C(=O)c2cccc(F)c2)C2CC2)c1OCc1nc(CO)cs1	-8.8	-5.6	-6.8
Cc1ccc(-c2ccc(/C=N\Nc3nc4nonc4nc3Nc3ccc(Br)cc3)o2)cc1Cl	2.9	-1.7	84.1*
CN1C(=CC=C2C(=O)CC(C)(C)CC2=O)C(C)(C)c2ccccc21	-8.0	297.8*	·
COc1cccc(C(=O)NCc2nnc(SCC(=O)N3CCc4ccccc43)n2-c2cccc(C(F)(F)F)c2)c1	-7.9	15.3	-4.3
SMILES	hcGAS lum	NPYLR7 agonist	mcGAS lum
N#Cc1cccc(NC(=O)c2ccccc2OC(F)F)c1	-7.8	1.8	·
Cc1cc2nc3c(=O)[nH]c(=O)nc-3n(CC(O)C(O)C(O)CO)c2cc1C (stereo unspecified)	0.2	172.5*	·
O=C(c1cccc2cc[nH]c12)N1CCN(Cc2cccc(-c3noc(-c4cccc(C(F)(F)F)c4)n3)c2)CC1	-4.6	33.4	-2.8
CCCc1oncc1C(=O)N1CCCC2(CNC(=O)O2)C1 (stereo unspecified)	-7.1	3.6	-12.8
CN1C(=S)N(c2ccc3c(c2)OCO3)C(=O)/C1=C\c1cccc(OCCO)c1	-1.3	33.8	-2.8
COCC(=O)Nc1ccc(N2CCN(C(=O)c3cc(C)on3)CC2)nc1	-4.2	5.6	-4.8
CCN=c1cc2oc3cc(NCC)c(C)cc3c(-c3ccccc3C(=O)OCC)c-2cc1C	-29.4	159.0*	-20.4
Cc1cccc(OCc2nc(CN(CCN(C)C)C(=O)c3ccccc3F)cs2)c1C	-5.2	10.7	-3.1
CCOC(=O)c1[nH]c2c([N+](=O)[O-])cc(OCC)cc2c1CCN1C(=O)c2ccccc2C1=O	-1.6	-7.3	69.5*
CC(C)C(Cn1ccnc1)NC(=O)c1ccc(-n2cnnc2)cc1 (stereo unspecified)	-3.4	·	·
